FLuc counter: firefly luciferase modulation, counter-screen for miR-21 project. P08659. purified FLuc, Km substrates, luminescence inhibition. Potency, µM (doses to about 57.5 µM), without a hit: top-dose activity change, negative = inhibition, most hits filed as inhibitors. 6.9% of 360,000 active. AID 588342;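 further: plate controls were vehicle for no effect and reference inhibitor for full effect; nearly all actives have a fitted effect of over 55% in size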
Target sequence (P08659 whole entry, looked up): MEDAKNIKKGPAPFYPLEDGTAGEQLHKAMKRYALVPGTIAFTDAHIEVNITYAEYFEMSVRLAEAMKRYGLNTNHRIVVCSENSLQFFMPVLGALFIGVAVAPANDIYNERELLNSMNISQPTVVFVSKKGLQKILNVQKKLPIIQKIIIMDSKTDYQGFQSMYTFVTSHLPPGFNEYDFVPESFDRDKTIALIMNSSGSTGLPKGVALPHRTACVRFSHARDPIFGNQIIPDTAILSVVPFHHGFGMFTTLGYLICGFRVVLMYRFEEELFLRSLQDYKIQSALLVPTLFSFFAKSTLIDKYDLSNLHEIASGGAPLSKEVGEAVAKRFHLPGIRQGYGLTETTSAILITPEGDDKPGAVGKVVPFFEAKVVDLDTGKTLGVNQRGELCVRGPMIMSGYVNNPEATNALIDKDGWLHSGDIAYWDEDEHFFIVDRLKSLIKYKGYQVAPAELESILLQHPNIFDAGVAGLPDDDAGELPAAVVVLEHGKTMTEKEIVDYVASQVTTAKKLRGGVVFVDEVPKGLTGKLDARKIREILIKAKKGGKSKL
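Purified P. pyralis luciferase, 10 nM final, with Km-level 10 uM D-luciferin and 10 uM ATP in 50 mM Tris acetate pH 7.5, 10 mM Mg acetate, 0.01% Tween-20, 0.05% BSA; 6-point qHTS titration about 60 µM downward; luminescence read.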
ELG1 genotox: genotoxicity induction in ELG1-luciferase HEK293T cells; HEK293T ELG1-luciferase reporter, luminescence, 16 h; Potency, µM (top dose mostly 46 µM), for inactives: top-dose activity change, positive = activation, hits mostly activators; 1.3% of 330,000 active; further: % of control where 0% means no effect; nearly all actives have a fitted effect of over 60% in size
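Cells (2,000/well) expressing the ELG1-luciferase fusion are dosed by pin tool and kept 16 hr at 37 °C, 5% CO2. Signal comes from ONE-Glo luciferase reagent after 30 min at room temperature.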
NPC1 promoter act: activates the NPC1 promoter; Potency, µM (titrated, usually from 9.22 µM), without a hit: at the highest dose activation, most hits filed as activators; AID 485313; 2.4% of 320,000 active; Huh7 NPC1 promoter luciferase reporter, 24 h; further: % of control where 0% means no effect; nearly all actives have a fitted effect of over 60% in size
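In 1536-well qHTS, Huh7 cells harboring an NPC1 promoter–luciferase construct received compound for 24 h; activation was quantified by luminescence following luciferase reagent addition.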
SMN2 splice up: enhancers of SMN2 splice variant expression; 2.8% of 210,000 active; Potency, µM (titrated, usually from 46.1 µM), for the others: at the highest dose activity change, positive = activation, hits mostly activators; HEK293 SMN2-luciferase splicing reporter, luminescence, 30-36 h; further: % of control where 0% means no effect; nearly all actives have a fitted effect of over 55% in size
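HEK293 cells carry an SMN2 […]–luciferase reporter in which exon 7 inclusion puts luciferase in frame. Cells were plated 10-12 h before compound addition, then incubated 30-36 h at 37C. ONE-Glo luminescence was read; sodium butyrate at 4.5 mM final served as control.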
Rab9 prom act: Rab9 promoter activation. Potency, µM (highest dose often 9.22 µM), for inactives: top-dose activation, negative = inhibition, hits mostly activators. 2.8% of 320,000 active. Huh7 Rab9 promoter-luciferase reporter, luminescence, 24 h; further: % of control where 0% means no effect; nearly all actives have a fitted effect of over 60% in size
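Promoter activation is measured as luciferase luminescence in Huh7 cells stably transfected with a Rab9 promoter–luciferase construct, following 24 h compound exposure at 37 °C and 10 min reagent incubation at ambient temperature.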
* hit, by the source's call; ? = inconclusive; / = not tested or not shown; [ ] = remark or other dose. Shown are actives, neighbours in structure and some others; about 7.5% of the full set was active somewhere. The call rests on the fitted dose curve; in most records, active means well fitted curve in the direction sought with a large enough effect; inconclusive means small, poorly fitted or top-dose-only effect, or another doubt; inactive means no such curve, though single readings can be large; an effect the other way counts as inactive or inconclusive. Potency means the concentration at half of the fitted maximal effect.

SMILES	FLuc counter	ELG1 genotox	NPC1 promoter act	SMN2 splice up	Rab9 prom act
COc1ccc(Br)cc1C1Nc2cccc3cccc(c23)N1	-20%	?	?	/	23%
Cc1cccc(Cn2c(=O)n(-c3ccc(CC(=O)NCc4ccco4)cc3)c(=O)c3sccc32)c1	-11%	-7%	-6%	-14%	-4%
O=C(/C=C\c1ccccc1[N+](=O)[O-])Nc1ccccc1	11µM*	?	?	18µM*	2µM*
CCOC(=O)C1CCCN(C(=O)c2cc(-c3ccc(C)cc3)nc3ccccc23)C1 (configuration not stated)	4.8µM*	0%	13%	-37%	16%
O=C(Nc1cccc(O)c1)c1ccc(Br)cc1	12µM*	5.8µM*	?	4%	?
Cc1ccc(SCC(=O)OCC(=O)N(CCC#N)c2ccccc2)cc1	0%	0%	0%	/	-2%
COc1ccc(C(CNC(=O)c2oc3ccccc3c2C)N2CCCCC2)cc1 (configuration not stated)	6%	/	/	-12%	/
BrC(=C\c1ccccc1)/C=N/Nc1ccc2nncn2n1	13µM*	6%	1%	/	-2%
Nc1c(C(=O)N/N=C/c2ccccc2)cnn1-c1ccccc1	5.4µM*	?	1.1µM*	/	0.63µM*
CCS(=O)(=O)c1nc(S(=O)(=O)c2ccc(C)cc2)c(NCCCN(C)C)s1	-3%	0%	-4%	/	1%
Cc1ccc(C(=O)/C=C/c2ccc3c(c2)OCO3)o1	2.4µM*	4%	-5%	3%	25%
CC1(C)Cc2nc3scc(NC(=O)c4ccccc4)c3cc2CO1	11µM*	2%	-3%	/	0%
COc1cccc(NC(=O)c2cc3cccc(OC)c3o/c2=N\O)c1	0.54µM*	?	2.8µM*	/	0.71µM*
c1ccc(OCc2cc(-c3ccccc3)no2)cc1	12µM*	17%	?	?	2.8µM*
O=C(COCc1cc(-c2ccc(F)cc2)on1)Nc1cccc(Cl)c1Cl	-2%	/	/	/	/
N#C/C(=N\Nc1ccccc1F)C(=N)N1CCCCC1	12µM*	21µM*	3.2µM*	11µM*	1.6µM*
Fc1ccc(CSc2nc3ccccc3[nH]2)c2ccccc12	24µM*	5%	0%	-5%	17%
COc1cc(-c2noc(-c3ccc(NCC4CCCO4)c([N+](=O)[O-])c3)n2)cc(OC)c1OC (configuration not stated)	21µM*	/	/	/	/
Cn1c(=O)c2c(ncn2CC(=O)Nc2nccs2)n(C)c1=O	7%	-1%	1%	/	-8%
Cc1cc(C(=O)c2ccccc2)nc2ccccc12	1%	6%	0%	3%	3%
C=CCSc1nnc(-c2ccc([N+](=O)[O-])cc2)o1	17µM*	?	3.5µM*	?	4µM*
O=[N+]([O-])c1cccc(/C=N/N2CCN(c3ccccn3)CC2)c1	?	17%	?	/	3.2µM*
Cc1ccc(NS(=O)(=O)c2ccc(-c3cc(C)no3)cc2)c(C)c1	-20%	/	/	/	/
Cc1ccc(-c2noc(COc3ccccc3C)n2)cc1	21µM*	?	18%	19%	23%
Cc1cc(OCC(=O)NCCCN2CCCC2=O)c2c(C)c(C)c(=O)oc2c1	1%	10%	1%	/	5%
SMILES	FLuc counter	ELG1 genotox	NPC1 promoter act	SMN2 splice up	Rab9 prom act
C(=N\Nc1nncc2ccccc12)/c1ccccc1	0.54µM*	?	1.1µM*	/	1.4µM*
CC1CCCN(C(=O)COc2ccc(-c3ccccc3)cc2)C1 (configuration not stated)	?	7%	1%	14%	16%
CS/C(N)=N/N=C/c1cc(Br)cc(Br)c1O	27µM*	3%	-1%	/	2%
COc1ccc(CNC(=O)Cn2c(=O)nc(-c3ccccc3F)c3cc(Cl)ccc32)cc1	6%	/	/	/	/
CC1(c2ccccc2)NC(=O)N(CC(=O)Nc2cccc(/C=C/c3ccccn3)c2)C1=O (configuration not stated)	19µM*	-8%	0%	/	10%
COc1cccc(C2CC(c3cccc(NS(C)(=O)=O)c3)=NN2C(=O)c2ccccc2)c1OC (configuration not stated)	0%	-1%	1%	-41%	-4%
Cc1ccc(NC(=O)N(Cc2cn(C)c3ccccc23)C2CCCCC2)cc1C	?	/	/	11%	/
O=C(O)C1CSC(c2ccccc2Cl)N1C(=O)c1ccc(Cl)cc1 (configuration not stated)	2%	-2%	-3%	5%	-14%
COc1cccc(/C=N/NC(=O)CCn2cnc3ccccc32)c1	-11%	-1%	0%	/	2%
CCCCCNc1nc(-c2ccccc2)cs1	1.9µM*	7.3µM*	4µM*	20%	2.8µM*
Cc1ccc(C(=O)/C=C/c2ccccc2)o1	2.4µM*	-1%	-4%	-22%	-4%
CC(=O)NCCc1nc2cc(NC(=O)COc3cccc(C)c3)ccc2n1C	?	12%	23%	/	28%
CCCCC(=O)Nc1nnc(S(=O)(=O)N(CC)c2ccccc2)s1	0%	-3%	0%	/	-1%
COc1ccc2nc(NCc3cccnc3)sc2c1	?	13%	23%	/	?
COc1ccc2c(c1)CCc1sc(NC(=O)c3ccc(C)cc3)nc1-2	8.5µM*	-6%	0%	-31%	3%
O=c1[nH]c(SCc2cccc([N+](=O)[O-])c2)nc2nc[nH]c12	/	/	/	0%[9.22 µM]	/
Cc1cc(C(=O)N/N=C\c2cc(C(C)(C)C)ccc2O)n[nH]1	24µM*	?	-31%	/	-29%
CC1(C)CC(O)C(C(O)c2cccc([N+](=O)[O-])c2)C(C)(C)N1 (configuration not stated)	6%	-2%	-7%	0%	-5%
S=c1[nH]c(-c2ccccc2)cn1/N=C/c1cccc2ccccc12	?	-2%	0%	-2%	1%
COc1ccc(CCN(C)C(=O)C2CCN(C(=O)Nc3ccccc3)CC2)cc1OC	-4%	2%	14%	/	19%
Cc1ccc(-c2nc3cc(Cl)ccc3o2)cc1NC(=O)c1cc2ccccc2o1	?	/	/	9%	/
O=C(N/N=C/c1ccc2c(c1)OCO2)c1cccnc1	27µM*	24%	28%	/	13%
COc1ccc(/C=N/NC(=O)c2cccc(C(=O)N/N=C/c3ccc(OC)c(OC)c3)n2)cc1OC	2%	-4%	2%	/	-2%
N/C(=N\OC(=O)c1ccc(Cl)cc1)c1cccnc1	1.3µM*	8.9µM*	17%	8%	3%
CCn1c(SCC(=O)N2CCC(C)CC2)nnc1-c1ccccc1O	-2%	/	/	/	/
SMILES	FLuc counter	ELG1 genotox	NPC1 promoter act	SMN2 splice up	Rab9 prom act
CSc1ccccc1C(=O)OCC(=O)N1CCCC1=O	-2%	2%	0%	/	-4%
Cn1cc(/C=C2\SC(=S)N(NC(=O)c3ccccc3Cl)C2=O)c2ccccc21	27µM*	1%	-1%	1%	2%
O=C(Nc1ccc2ccccc2c1)c1ccc(Br)o1	5.4µM*	?	3.5µM*	/	3.5µM*
CCC(C)n1c(=N)c(C(=O)NCc2ccccc2)cc2c(=O)n3cc(C)ccc3nc21 (configuration not stated)	-4%	/	/	10%	/
Cc1ccc(C)c(Cn2c(=O)cc(C)c3c(C)nn(C)c32)c1	-14%	/	/	/	/
Cc1cccc(C)c1NC(=O)/C(C#N)=C/c1ccc(-c2ccc(C(=O)O)cc2)o1	12µM*	?	0.63µM*	/	2.5µM*

Source: PubChem (National Center for Advancing Translational Sciences (NCATS))
